Bioassay records: PubChem, several laboratories
FAS TE block: blocks the thioesterase domain of human fatty acid synthase | P49327 | recombinant FAS-TE, OMFH fluorogenic substrate, fluorescence endpoint | 360,000 compounds, 0.67% hits | inhibition, % at 15 µM;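 active = compounds whose normalised, plate-corrected inhibition of enzyme fluorescence in the single-dose primary screen is 50% or more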
NadD inh: blocks S. aureus nicotinate mononucleotide adenylyltransferase; purified NadD enzyme, colorimetric absorbance read-out; 360,000 compounds, 0.78% hits; inhibition, % at 20 µM; AID 602399; in the data active = inhibition above about 26%
GRIN3A LBD mod: modulates the human NR3A ligand-binding domain; NR3A LBD differential scanning fluorimetry, Tm shift; 0% = protein alone, 100% = glycine-bound protein; Tm shift relative to glycine control, % at 25 µM; 340,000 compounds, 2.5% hits;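 active = melting temperature shift of at least 10% of the positive control shift, at one fixed dose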
rCAG binder-1: binds r(CAG) RNA repeats. r(CAG) RNA repeat, TO-PRO-1 dye displacement fluorescence. inhibition, % at 3 µM. 370,000 compounds, 1.3% hits. AID 651821;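 active = inhibition above the plate cutoff, the mean of all test compounds on that plate plus 3 SD, cut at about 35% in these data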;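 also: higher means more dye released from RNA so lower well fluorescence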
rCAG bind conf: r(CAG) RNA repeat binding, confirmation | 4,300 compounds, 70% hits | TO-PRO-1 dye displacement fluorescence | shares compounds with rCAG binder-1 | inhibition, % at 3 µM;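 active = inhibition above a per-plate cutoff, the mean inhibition of sample wells plus 3 SD, cut at about 35% in these data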;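 also: loss of TO-PRO-1 fluorescence as compound displaces dye from 1x1 AA loop RNA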
DNA CAG counter: DNA CAG dye complex inhibition counter-screen; shares compounds with rCAG binder-1; d(CAG) DNA oligo TO-PRO-1 dye displacement, fluorescence; inhibition, % at 3 µM; 4,300 compounds, 94% hits; AID 652068;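 active = inhibition above its plate's cutoff, the mean test-well inhibition plus 3 SD, cut at about 4.8% in these data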;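 also: hits displace the dye from DNA and so lower well fluorescence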
DNA CAG DR: counter-screen for rCAG binders: inhibitors of DNA CAG TO-PRO-1 complex. IC50, µM. DNA CAG/GTC duplex TO-PRO-1 dye displacement fluorescence. 250 compounds, 20% hits. shares compounds with rCAG binder-1; in the data active = IC50 below about 10 µM
dCAG DNA bind: DNA CAG dye complex inhibition, late stage dose response | shares compounds with rCAG binder-1 | d(CAG) DNA duplex TO-PRO-1 dye displacement, fluorescence | IC50, µM | 30 compounds, 80% hits
rCAG binder-2: binds r(CAG) RNA repeats in late stage dose response | r(CAG) RNA TO-PRO-1 dye displacement, fluorescence | AID 720651 | 30 compounds, 100% hits | shares compounds with rCAG binder-1 | IC50, µM
Each line names hits and unclear results; the compound was inactive in the other large screens (follow-up assays come after a bar, where shown). An excerpt weighted towards active compounds, which were near 4.3% of everything screened. Unless noted, no rule for the calls is given here.

O=C1C=CC(=O)c2c(O)c(CO)c(CO)c(O)c21	NadD inh 77.4, rCAG binder-1 82.8 | rCAG bind conf 86.5 | DNA CAG counter 68.2
Cc1ccc(S(=O)(=O)N2[C@@H](c3ccc(Br)cc3)C(C(=O)O)=CC[C@H]2c2ccc(Cl)cc2)cc1	rCAG binder-1 83 | rCAG bind conf 82 | DNA CAG counter 53
O=C(Nc1ccccc1C(=O)O)c1cccc(N2C(=O)c3ccccc3C2=O)c1	rCAG binder-1 35 | rCAG bind conf inactive | DNA CAG counter inactive
CCOC(=O)c1ccc(NC(=O)CSc2nnc(-c3cc(-c4ccccc4)n[nH]3)n2N)cc1	none (no result: FAS TE block, NadD inh, GRIN3A LBD mod)
Cc1cccc(OCC(=O)N/N=C/c2sc(=O)n(Cc3cccc(C(=O)O)c3)c2Cl)c1	rCAG binder-1 35.2 | rCAG bind conf 37.2 | DNA CAG counter 10.4
CCCCCCC12C(=Cc3cc4c(cc31)OCCO4)c1cc(OC)c(OC)cc1C(CC(=O)O)N2C(=O)OC (configuration not stated)	rCAG binder-1 43.4 (no result: FAS TE block, NadD inh, GRIN3A LBD mod) | rCAG bind conf 35.2 | DNA CAG counter 7.0
O=C(/C=C/c1ccc(NC(=O)c2ccccc2-c2ccccc2C(=O)O)cc1)c1ccccc1	rCAG binder-1 68 | rCAG bind conf 66 | DNA CAG counter 24
Nc1nc(SCc2nnc(SCC(=O)O)n2-c2ccccc2)nc2sc3c(c12)CCCC3	rCAG binder-1 60.9 | rCAG bind conf 69.1 | DNA CAG counter 23.1 | DNA CAG DR inactive
O=C(O)c1ccc(N2C(=O)CC(SC(=NCc3ccc4c(c3)OCO4)Nc3ccc(F)cc3)C2=O)cc1 (configuration not stated)	rCAG binder-1 77 | rCAG bind conf 73 | DNA CAG counter 33 | DNA CAG DR inactive
O=c1c(CO)cc(CO)cc(CO)c1O	none
COc1ccc([C@@H]2CC=C(C(=O)O)[C@H](c3ccc(Br)cc3)N2S(=O)(=O)c2ccc(C)cc2)cc1OC	rCAG binder-1 47 | rCAG bind conf 43 | DNA CAG counter 14
CCN(c1ccc(OC)cc1)S(=O)(=O)c1nnc(NC(=O)COc2ccc(F)cc2)s1	rCAG binder-1 56.0 | rCAG bind conf 57.0 | DNA CAG counter 21.4 | DNA CAG DR inactive | dCAG DNA bind 5.52 | rCAG binder-2 1.82
CC(C)OCCCNC(=O)Nc1cccc2ccccc12	none
C=CCNC(=O)N1CCc2[nH]c3ccc(F)cc3c2C1	none
S=c1[nH]nc(-c2ccc(Cl)cc2)n1/N=C/C=C/c1ccco1	rCAG binder-1 37 | rCAG bind conf 35 | DNA CAG counter 13
O=C(NCc1ccccc1)c1ccc(CO)cc1	none (no result: FAS TE block, NadD inh, GRIN3A LBD mod)
CCOc1ccc(-c2c(C(=O)N/N=C/c3ccc(C)s3)nnn2-c2nonc2N)cc1	none (no result: rCAG binder-1)
N#Cc1ccc(C2=NC(C(F)(F)F)(C(F)(F)F)c3c(n(Cc4ccco4)c(=O)[nH]c3=O)N2)cc1	GRIN3A LBD mod 12, rCAG binder-1 36 | rCAG bind conf 37 | DNA CAG counter 7.1 | DNA CAG DR inactive | dCAG DNA bind inactive | rCAG binder-2 3.6
CCOc1cc(/C=C2\C(=O)ON=C2c2ccccc2)ccc1OC	none
S=C(SCc1cc(Cl)cc2c1OCOC2)N1CCSCC1	none (no result: FAS TE block, NadD inh, GRIN3A LBD mod)
O=C(CSc1nnc(-c2cccnc2)n1-c1ccc(Cl)cc1)Nc1ccc(S(=O)(=O)Nc2nccs2)cc1	rCAG binder-1 58.8 (no result: FAS TE block, NadD inh, GRIN3A LBD mod) | rCAG bind conf 63.5 | DNA CAG counter 22.2
N#CCCCc1cn(-c2ccc(-c3noc4c3C(=O)N(CC(=O)N3CCOCC3)CC4)cc2)nn1	none (no result: FAS TE block, NadD inh, GRIN3A LBD mod)
CCNC(=O)C[C@H]1CC[C@H]2[C@@H](COc3ccc(NC(=O)c4ccc5c(c4)OCO5)cc3C(=O)N2C)O1	none (no result: FAS TE block, NadD inh, GRIN3A LBD mod)
CCCCNC(=O)C[C@@H]1C(=O)N2CCCC3=C2[C@@]1(C(=O)OCC)CCC3	none (no result: FAS TE block, NadD inh, GRIN3A LBD mod)
CCOC(=O)CNC(=O)N(C)[C@H]1C[C@H]2c3[nH]c4c(-c5cccc(C)c5)cccc4c3CCN2C(=O)[C@H]1[C@H](C)O	none (no result: FAS TE block, NadD inh, GRIN3A LBD mod)
COc1cc(NS(=O)(=O)c2ccc(Nc3nc(-c4ccccn4)cs3)cc2)nc(OC)n1	rCAG binder-1 44.6 | rCAG bind conf inactive | DNA CAG counter 8.9
COc1ccc(-c2cc(C(=O)N=Nc3c(O)[nH]c4ccccc34)[nH]n2)cc1	none (no result: FAS TE block, NadD inh, GRIN3A LBD mod)
CC1(OC(=O)C2CCCC2)C(=O)C=C2C=C(c3ccsc3)OC=C2C1=O (configuration not stated)	rCAG binder-1 52 | rCAG bind conf 37 | DNA CAG counter 20 | DNA CAG DR inactive
Cc1cc(C)cc(Nc2nc3ccccc3c(=O)[nH]2)c1	rCAG binder-1 41.1 | rCAG bind conf inactive | DNA CAG counter 16.1
CC(C)(C)c1ccc(C(=O)N/C(=C\c2ccco2)C(=O)Nc2ccccc2C(=O)O)cc1	rCAG binder-1 62 | rCAG bind conf 68 | DNA CAG counter 29
C/C(=C/c1[nH]c(N)[n+](CC2CC2)c1Cc1ccccc1)Cn1[nH]c(=O)n(-c2ccccc2)c1=O	none (no result: FAS TE block, NadD inh, GRIN3A LBD mod)
N#CCC[C@@H]1CC[C@]2(CCCN(S(=O)(=O)C3CCCCC3)C2)O1	none (no result: FAS TE block, NadD inh, GRIN3A LBD mod)
Cc1ccc(C(=O)Nc2ccc3c(c2)OCO3)cc1Cl	none (no result: GRIN3A LBD mod)
COC(=O)C12C=C3CC(c4ccc(C)s4)=C3C(=O)N1Cc1[nH]c3ccccc3c1C2 (configuration not stated)	none (no result: FAS TE block, NadD inh, GRIN3A LBD mod)
COc1cccc(-c2csc(NC(=O)Nc3ccccc3)n2)c1	GRIN3A LBD mod 32.3, rCAG binder-1 54.2 | rCAG bind conf inactive | DNA CAG counter 24.9
N#Cc1ccc(NC(=O)CSc2nc3[nH]c(=O)cc(O)c3s2)cc1	none
O=C(O)[C@H](Cc1ccccc1)N1C(=O)c2c(Cl)c(Cl)c(Cl)c(Cl)c2C1=O	rCAG binder-1 50 | rCAG bind conf 63 | DNA CAG counter 28
Cc1c(Br)c(O)c(Br)c2sc(=O)oc12	rCAG binder-1 92.4 | rCAG bind conf 42.3 | DNA CAG counter 21.4 | DNA CAG DR inactive
Cn1c(SCC(=O)Nc2ccccc2-c2ccccc2)nnc1-c1cnccn1	none (no result: FAS TE block, NadD inh, GRIN3A LBD mod)
O=C(O)c1cccc(NC(=O)c2cccc(S(=O)(=O)Nc3cccc([N+](=O)[O-])c3)c2)c1	none
CN1C(=O)c2cc(NC(=O)Nc3ccccc3F)ccc2OC[C@H]2O[C@@H](CC(=O)NCc3ccc(-c4ccccc4)cc3)CC[C@@H]21	none (no result: FAS TE block, NadD inh, GRIN3A LBD mod)
CC(=O)N1CCc2cc(S(=O)(=O)NCCC(=O)N(C)C3CCCCC3)ccc21	none (no result: FAS TE block, NadD inh, GRIN3A LBD mod)
O=C(CSc1nnc(-c2cccs2)o1)Nc1cc(Cl)cc(Cl)c1	none (no result: FAS TE block, NadD inh, GRIN3A LBD mod)
